Measured values reported in PubChem BioAssay (NCI).
About 79,000 compounds went through this panel and 15% of them were active in at least one assay; those are over-represented in the sample as a whole. A number with no mark means an inactive call. Calls of active or inactive are those of the source. Rule as the data show it: active = growth inhibition above about 70%; inactive = the rest.

Assay: NCI Yeast Anticancer Drug Screen. Data for the rad18 strain (AID 177)
Conditions: S. cerevisiae rad18 mutant growth inhibition, active compounds read high
Procedure: Growth inhibition of yeast strains with defined genetic alterations is measured as a screen for potential anti-cancer activity. Selected strains with alterations in DNA damage repair or cell cycle control were exposed to compounds and growth inhibition was measured relative to vehicle treated controls. The strain used in this assay is rad18

Structure (SMILES)	growth inhibition (at 1.2 µM)	growth inhibition (at 3.7 µM)	growth inhibition (at 11.0 µM)	growth inhibition (at 33.0 µM)	growth inhibition (at 100.0 µM)
CC1CN=C(Nc2ccccc2)S1 (stereo not given)	-50%	-54%	-51%	-58%	-42%
COc1cc(O)c2c(O)c3c(c4c2c1[C@]1(C4)C(C)=CCCC1(C)C)[C@H](O)[C@@]1(O)CC(=O)C(C(N)=O)=C(O)[C@@]1(O)C3=O	-21%	85% (active)	97% (active)	97% (active)	95% (active)
COc1cccc2c1C(=O)c1c(O)c3c(c(O)c1C2=O)C[C@@](O)(/C(C)=N\O)C[C@@H]3OC1CC(N)C(O)C(C)O1 (stereo not given in full)	3%	10%	20%	43%	75% (active)
O=C(O)CCCOc1cc(Cl)c(Cl)cc1Cl	-33%	-21%	-7%	41%	77% (active)
OC1CCCC2CCC[N-]C12.OC1CCCC2CCC[N-]C12.[O]=[V][OH] (stereo not given)	46%	95% (active)	96% (active)	96% (active)	96% (active)
CS(=O)(=O)OCCN(CCOS(C)(=O)=O)c1ccc(C=O)cc1	85% (active)	92% (active)	95% (active)	96% (active)	96% (active)
Nc1ccccc1C(=O)OCCc1ccccc1	-58%	-22%	-29%	-24%	87% (active)
CC1CC(C)CC(C)C(O)/C(C#N)=C/C=C/CC(C2CCCC2C(=O)O)OC(=O)CC(O)C(C)C1 (stereo not given)	96% (active)	97% (active)	98% (active)	97% (active)	97% (active)
